Results: PubChem BioAssay
Calls of active or inactive are those of the source.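 The calls were made as follows, unless noted: active = NADPH fluorescence slope more negative than the mean of all samples by about 3 SD, 99.7% confidence; inactive = the rest.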

Legend:
[1] = inhibitors of TNFa-induced NFkB p65 translocation, primary screen, imaging, HUVEC, MLSMR starter and 10KST1 sets (AID 438;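 active = inhibition above 20% together with a positive visual image hit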;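 also: compound added about 3h40 before a 20 min TNFalpha stimulation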;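 as to inhibition: signal is the nuclear over cytoplasmic p65 intensity ratio per well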); conditions: HUVEC TNFa-induced p65 nuclear translocation; cell count: measured here: nuclei count (cytotoxicity indicator), at 2.08 µM; inhibition: at 2 µM, stronger effect = higher value, 0% TNFa-plus-vehicle, 100% no-TNFa wells
[2] = reduction of polyQ htt aggregates in cells – imaging, exon1htt(103Q)mCFP cells, high-content imaging, primary screen (AID 483;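 active = visual image review flags a hit and inhibition of aggregation exceeds 20%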;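 also: compound exposure lasted 3 days before fixation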;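 as to nuclei count: percent of the per-plate median nuclei count of sample wells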); conditions: exon1htt(103Q)mCFP cell line, aggregate imaging, at 2 µM; inhibition of aggregation: stronger effect = higher value; nuclei count: measured here: cell count, toxicity
[3] = endothelial E-selectin expression blockers – imaging, HUVEC, immunofluorescence, MLSMR starter and 10KST1 sets, primary screen (AID 487;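 active = visually confirmed hit in the image check and inhibition above 20%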;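 as to inhibition: signal is fraction of cell area covered by stained E-selectin grains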;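 as to nuclei count: 100% = median nuclei count of all wells on the same plate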); conditions: HUVEC TNFalpha-induced E-selectin immunofluorescence imaging, at 2 µM; inhibition: stronger effect = higher value; nuclei count: measured here: cell number, toxicity
[4] = target: Voltage-gated potassium channel subunit beta-2 (Rattus norvegicus) (UniProt P62483); assay: inhibitors of rat Kvbeta2 reductase activity – biochemical, NADPH fluorescence, primary screen (AID 622;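 active = fluorescence slope higher than the sample average by over 3 SD, cut at about -0.22 in these data, passing the limit was not always enough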;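 also: slope of raw intensity against log time taken from 70 to 1610 s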); conditions: recombinant KvBeta, 4-cyanobenzaldehyde reduction, at 10 µM, stronger effect = higher value
[5] = target: Voltage-gated potassium channel subunit beta-2 (Rattus norvegicus) (UniProt P62483); assay: enhancers of rat Kvbeta2 NADPH turnover – biochemical, NADPH fluorescence, primary screen (AID 623); conditions: Recombinant KvBeta, NADPH fluorescence decrease slope, 10 min; at 10 µM; stronger effect = lower value;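 also: fluorescence intensity change per second fitted from 20 to 320 s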
[6] = target: Alpha-2C adrenergic receptor (Homo sapiens) (UniProt P18825); assay: compounds altering alpha2C-coupled GIRK flux – cell-based, HEK293 alpha2C/GIRK1/2, thallium flux, primary screen (AID 624;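 active = fluorescence slope after compound addition differing from the mean of all screened samples at 99.7% confidence, in either direction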;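 also: slope of fluorescence ratio to pre-addition baseline per second over 15 to 24 s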); conditions: thallium flux BTC fluorescence, at 10 µM, actives lie on both sides
[7] = blockers of RIG-like receptor reporter activation – cell-based, Sendai virus stimulus, luciferase, 10K MLSCN set, TLR/RLR signaling modifier project, primary screen (AID 602276;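 active = inhibition at or above 50% at 10 µM; inactive = inhibition below 50%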;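 also: firefly luciferase from ISG56 promoter only with Renilla not read in this screen; 0% = Sendai virus plus DMSO and 100% = medium plus DMSO without virus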); conditions: HEK293 RL24 IRF3 luciferase reporter, at 10 µM, stronger effect = higher value
[8] = TLR3 IRF3 reporter activation blockers – cell-based, poly I:C stimulus, luciferase, 10K MLSCN set, primary screen (AID 602277;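 active = inhibition of the reporter signal at or above 50%; inactive = inhibition below 50%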); conditions: HEK293-TLR3 RL24 IRF3 luciferase reporter, at 10 µM, stronger effect = higher value

Chain of Alpha-2C adrenergic receptor (Homo sapiens) (P18825 whole entry, looked up): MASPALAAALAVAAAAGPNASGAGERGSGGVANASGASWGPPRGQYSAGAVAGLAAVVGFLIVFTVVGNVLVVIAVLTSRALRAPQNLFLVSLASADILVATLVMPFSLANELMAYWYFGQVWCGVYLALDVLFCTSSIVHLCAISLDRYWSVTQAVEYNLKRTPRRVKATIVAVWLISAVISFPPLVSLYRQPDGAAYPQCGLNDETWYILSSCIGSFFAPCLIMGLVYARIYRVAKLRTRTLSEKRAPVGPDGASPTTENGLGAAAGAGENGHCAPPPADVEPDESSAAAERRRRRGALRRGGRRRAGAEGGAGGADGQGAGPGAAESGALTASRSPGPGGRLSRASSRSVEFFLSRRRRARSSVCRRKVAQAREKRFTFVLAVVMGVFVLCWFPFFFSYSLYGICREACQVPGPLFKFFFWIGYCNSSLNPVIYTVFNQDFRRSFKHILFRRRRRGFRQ
Chain of Voltage-gated potassium channel subunit beta-2 (Rattus norvegicus) (P62483 whole entry, looked up): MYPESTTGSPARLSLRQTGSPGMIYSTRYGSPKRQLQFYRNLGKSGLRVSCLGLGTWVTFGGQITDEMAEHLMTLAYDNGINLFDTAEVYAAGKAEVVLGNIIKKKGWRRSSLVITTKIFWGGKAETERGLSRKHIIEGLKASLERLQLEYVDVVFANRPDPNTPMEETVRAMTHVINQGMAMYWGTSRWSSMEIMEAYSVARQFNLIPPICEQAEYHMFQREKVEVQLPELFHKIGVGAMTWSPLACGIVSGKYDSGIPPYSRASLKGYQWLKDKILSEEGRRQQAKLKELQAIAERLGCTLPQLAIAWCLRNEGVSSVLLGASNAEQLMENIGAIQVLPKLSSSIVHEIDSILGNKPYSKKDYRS

Row | SMILES | cell count [1] | inhibition [1] | inhibition of aggregation [2] | nuclei count [2] | inhibition [3] | nuclei count [3] | fluorescence slope [4] | NADPH fluorescence slope [5] | slope [6] | inhibition [7] | inhibition [8]
1 | CC(=O)Nc1sc2c(c1CN1CCN(c3ccccn3)CC1)CCCC2 | 698 | -14.6% (inactive) | 5.2% (inactive) | 95.6% | 54.3% (active) | 95.3% | -0.517 (inactive) | -3.7e-05 (inactive) | 0.00435 (inactive) | 6.55% (inactive) | 12.4% (inactive)
2 | CC1(C)CC(=O)c2cnc(NC(=O)Cc3ccc(Cl)cc3)nc2C1 | 382 | -0.3% (inactive) | -0.3% (inactive) | 97.2% | -20.1% (inactive) | 115% | -0.485 (inactive) | -4.8e-05 (inactive) | 0.00659 (inactive) | -25% (inactive) | 18.3% (inactive)
3 | COCCn1c(SCC(=O)N2CCc3ccccc32)nc2c(c1=O)SC(C)C2 (centres undefined) | 499 | -4.4% (inactive) | 13% (inactive) | 87.2% | -0.4% (inactive) | 109% | -0.45 (inactive) | -1.4e-05 (inactive) | 0.00569 (inactive) | 1.65% (inactive) | 22.3% (inactive)
4 | COc1ccc(C(=O)CSc2nnc(C3CCCCC3)n2N)c(OC)c1 | 419 | -11.9% (inactive) | 24.4% (inactive) | 97.2% | 99.1% (active) | 89.1% | -0.612 (inactive) | -2e-05 (inactive) | 0.00551 (inactive) | 10.3% (inactive) | 11.5% (inactive)
5 | CCOC(=O)C1(CC)NC(c2cccc(F)c2)C2C(=O)N(CC)C(=O)C21 (centres undefined) | 567 | -7.7% (inactive) | 21.4% (inactive) | 93.8% | -6.6% (inactive) | 70.2% | -0.476 (inactive) | -0.00018 (inactive) | 0.00451 (inactive) | 12.4% (inactive) | 16.3% (inactive)
6 | O=C(CN1CCN(c2ncccn2)CC1)Nc1ccccc1-n1cccc1 | 327 | 13.4% (inactive) | 16% (inactive) | 81.3% | 25.5% (inactive) | 93.4% | -0.621 (inactive) | -6.7e-06 (inactive) | 0.006 (inactive) | 14.7% (inactive) | 8.32% (inactive)
7 | COc1ccc(N2CCN(CCNC(=O)CCS(=O)(=O)c3cccc4nsnc34)CC2)cc1 | 747 | -6.4% (inactive) | -23% (inactive) | 101% | 15% (inactive) | 109% | -0.598 (inactive) | -3.9e-05 (inactive) | 0.00466 (inactive) | 16.8% (inactive) | 15.8% (inactive)
8 | Cc1ccc(-c2nc3ccccc3[nH]2)s1 | 362 | -13.1% (inactive) | -2.5% (inactive) | 95.2% | -72.7% (inactive) | 101% | -0.277 (inactive) | -1.4e-05 (inactive) | 0.00551 (inactive) | -45.9% (inactive) | -155% (inactive)
9 | Cc1ccc(S(=O)(=O)Nc2cc(C(=O)O)ccc2N2CCCCC2)cc1 | 518 | -20.1% (inactive) | 15.4% (inactive) | 98.1% | -107% (inactive) | 114% | -0.42 (inactive) | -2.5e-05 (inactive) | 0.00575 (inactive) | 11.2% (inactive) | 29.2% (inactive)
10 | Cc1nn(C(=O)c2ccoc2C)c(N)c1-c1ccccc1 | 764 | -1.1% (inactive) | -13.8% (inactive) | 132% | -25.3% (inactive) | 116% | -0.534 (inactive) | -4.2e-05 (inactive) | 0.007 (inactive) | -27.9% (inactive) | -123% (inactive)
11 | CCCn1c(SCC(=O)Nc2ccccc2C(=O)OC)nc2c1c(=O)n(C)c(=O)n2C | 576 | -10.9% (inactive) | 20.6% (inactive) | 95.3% | -152% (inactive) | 84.8% | -0.395 (inactive) | -7.6e-05 (inactive) | 0.00511 (inactive) | 15.9% (inactive) | 13% (inactive)
12 | Clc1ccc(-n2nnnc2Sc2ncnc3sccc23)cc1 | 530 | -9% (inactive) | -12.2% (inactive) | 107% | -12.2% (inactive) | 122% | -0.528 (inactive) | -4.1e-05 (inactive) | 0.00502 (inactive) | 5.22% (inactive) | 66.8% (active)
13 | CC1CCN(S(=O)(=O)c2cn(CC(=O)N3CCN(C)CC3)c(=O)c3ccccc23)CC1 | 278 | -8.5% (inactive) | -2.7% (inactive) | 91.6% | -28.3% (inactive) | 121% | -0.604 (inactive) | 5.5e-06 (inactive) | 0.00569 (inactive) | 0.28% (inactive) | 17.6% (inactive)
14 | O=C1CC(c2ccc(F)c(Br)c2)C2=C(CCCC2=O)N1 (centres undefined) | 334 | -6.7% (inactive) | -9.9% (inactive) | 113% | -63% (inactive) | 108% | -0.327 (inactive) | 4e-06 (inactive) | 0.00275 (inactive) | -0.311% (inactive) | 26.9% (inactive)
